From PubChem BioAssay AID1671188 (National Center for Advancing Translational Sciences (NCATS), 2021) come the findings set out here.

Among all 100,000 compounds or so, about 250 (0.25%) were called active. A call without a number means that no potency is given here. Inconclusive results (about 7%) are left out. Calls come from the whole dose curve; as a rule, active = well fitted inhibition curve with a large enough effect; inconclusive = small, poorly fitted or top-dose-only effect; inactive = flat fitted curve, though single readings scatter. Only a selection was taken, and actives are over-represented in it overall.
Potency is the fitted concentration of half-maximal effect.

Chain of Alanine aminotransferase 2 (Homo sapiens) (Q8TD30 whole entry, looked up): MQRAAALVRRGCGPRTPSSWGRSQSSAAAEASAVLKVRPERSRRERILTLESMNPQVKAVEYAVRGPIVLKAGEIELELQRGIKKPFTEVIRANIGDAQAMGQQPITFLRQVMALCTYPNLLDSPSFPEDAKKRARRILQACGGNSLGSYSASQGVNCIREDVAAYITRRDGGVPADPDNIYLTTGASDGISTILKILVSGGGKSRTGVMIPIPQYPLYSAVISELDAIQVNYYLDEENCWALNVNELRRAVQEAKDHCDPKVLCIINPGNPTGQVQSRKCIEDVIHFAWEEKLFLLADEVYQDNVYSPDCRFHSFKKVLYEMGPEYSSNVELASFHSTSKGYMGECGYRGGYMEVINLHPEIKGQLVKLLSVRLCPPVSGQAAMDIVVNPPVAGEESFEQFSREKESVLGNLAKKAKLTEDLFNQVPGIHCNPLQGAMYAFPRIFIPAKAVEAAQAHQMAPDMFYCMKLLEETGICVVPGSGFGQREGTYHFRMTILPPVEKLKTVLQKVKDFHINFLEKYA

The target of this test is Alanine aminotransferase 2 (Homo sapiens) (UniProt Q8TD30). As to the kind of experiment: Primary qHTS assay for inhibitors of Glutamate pyruvate transaminase 2 (GPT2). Note: nearly all actives have a fitted effect of over 60% in size. The following applies: Recombinant GPT2, coupled pyruvate oxidase/HRP Amplex Red fluorescence; series mostly up to 57.7 µM. Here is the method:
Assay Provider: Zhenghe John Wang Ph.D.
Case Western Reserve University, Cleveland OH
Glutamate pyruvate transaminase 2 (GPT2) catalyzes the reversible transamination of glutamate and pyruvate to provide a-ketoglutarate and alanine. We have optimized an assay for GPT2 enzymatic activity that couples pyruvate formation to detection of fluorescence using an established pyruvate oxidase/horseradish peroxidase / Amplex Red system.
Screening conditions were 250uM a-KG, 2mM L-alanine, and 10ng/uL GPT2 in […] of solution; 10uL of Amplex reaction mix (outlined below) were added so that final concentrations of Amplex reagents in 50uL were 0.2mM ThPP, 0.2U/mL PO and HRP, and 50uM Amplex.
NOTE: The volume of GPT2 in the system depends on the activity of it. The activity is different every batch. You need to test the activity before the assay. For full plate assay with automation, plate 20uL of GPT2 buffer to pin into, then add 10uL of GPT2 dilution followed immediately by 10uL of substrate dilution. 2 Columns of the plate were devoted to GPT2 buffer ([…] PH7.5, 0.0001% Tween) + 50uM AOA (known GPT2 inhibitor) to serve as a positive control. Complete the assay as normal. Amplex-red buffer: […] PH7.5, 1 mM EDTA, 1 mM MgCl2.
1. Combine a-KG and L-alanine at desired concentrations and incubate for at least 10 minutes at 37C. Stocks of L-alanine and a-KG are diluted in distilled water. However, the stocks were diluted in GPT2 buffer for the assay.
2. Prepare GPT2 dilution at the desired concentration in GPT2 buffer.
3. Plate 40uL of GPT2 dilution with 40uL of substrate dilution and let incubate for 30 minutes at room temperature.
4. Add 20uL of Amplex reaction mix prepared as follows: 1.5uL 200U/mL Horseradish Peroxidase, 200mM Thiamine Pyrophosphate, 200U/mL Pyruvate Oxidase; 7.5uL 10mM Amplex Red; 288uL Amplex Buffer.
5. Incubate for 30 minutes at room temperature in the dark, then image using AM_Amplex_Fluorescence on plate reader nearest the window.
In the case of `CC(=O)Nc1ccc(C2(C(=O)NCc3ccc(Cl)cc3)CCC2)cc1`, the Potency result was “inactive”.

With `CO[C@@H]1COCC[C@H]1NC(=O)c1cn(CCN2CCNCC2)nn1`, the Potency result was “inactive”.

For the compound `COCC(=O)N1CCC(N2C[C@H](OC)[C@@H]2c2ccncc2)CC1`, the Potency result is “inactive”.

Regarding `COc1ccc(-n2cccn2)c(CN2CCC3(CCNC(=O)CC3)CC2)c1`, the Potency entry was “inactive”.

Turning to `COc1ccc(CC(=O)N2CCN(C(=O)c3nc4cccnc4n(Cc4ccc(OC)cc4)c3=O)CC2)cc1`, the Potency result is “inactive”.

In the case of `CN1CCN(C(C)(CN)c2ccccn2)CC1` (stereo not given), the Potency result is “inactive”.

`O=C1NC(C(=O)NCc2ccccn2)Cn2cccc21` (stereo not given): the Potency entry was “inactive”.

Take `Cc1noc(C)c1-c1cc2c(cc(C)n2C)c(NCCCn2ccnc2)n1`: the Potency result was “inactive”.

Consider `O=C(CCn1cnnn1)N1CCC(N2C(=O)C3(CCCC3)C2c2ccccc2)CC1` (stereo not given), for which the Potency result is “inactive”.

In the case of `Cc1cc(C)cc(C(=O)NC2CCN(c3cnn(C)c(=O)c3)CC2)c1`, the Potency result is “inactive”.

`CC(=O)N1C[C@@H]2CCCN3CCC[C@@H]([C@H]23)[C@H]1CCCC(=O)N1CCN(C2CCN(C)CC2)CC1`: the Potency entry was “inactive”.

Turning to `COC1CN(c2ccc(C)cc2)C12CCN(C(=O)Cc1cccc(F)c1)CC2` (stereo not given), the Potency result was “inactive”.

Take `CN1CCN(C(=O)c2ccc3oc(-c4ccncc4Cl)nc3c2)CC1`: the Potency entry is “inactive”.

Consider `O=C1COCC2(CN(c3ccc(C(F)(F)F)cn3)C2)CN1c1cccnc1`, for which the Potency entry was “inactive”.

With `CNCC(O)c1ccc(O)c(O)c1` (stereo not given), the Potency is 6.31 µM (active).

With `Cc1noc(C)c1S(=O)(=O)N1CCC(c2noc(-c3ccncc3)n2)C1` (stereo not given), the Potency entry is “inactive”.

With `O=C(Cc1ccc(F)cc1)N1CCC(C(=O)N2CCC(c3nc4ncccc4[nH]3)CC2)C1` (stereo not given), the Potency entry is “inactive”.

Regarding `COc1ccc(CN2CCn3c(nn(-c4ccncc4)c3=O)C2)cc1`, the Potency result is “inactive”.

As to `Cc1nc([C@H]2CCN(Cc3ccoc3)C[C@H]2NC(=O)C2CC2)n[nH]1`, the Potency entry is “inactive”.

Take `N#Cc1ccc(CN2CCC3(Cc4ccccc4NC3=O)C2)cc1` (stereo not given): the Potency result is “inactive”.

Consider `O=C(CC1CCN(C(=O)c2ccco2)C1)N1CCOCC1` (stereo not given), for which the Potency entry is “inactive”.

Turning to `CNC(=O)c1ccccc1Nc1nc(Nc2ccc3c(c2OC)CCC[C@@H](N2CCN(CCO)CC2)C3)ncc1Cl`, the Potency result is “inactive”.

For the compound `O=C(N1CCC(Cc2nc(-c3ccccc3)n[nH]2)C1)C1(c2ccccc2)CC1` (stereo not given), the Potency result is “inactive”.

With `O=C(c1cc(Cl)ccc1F)N1CCN(c2cc(C(F)(F)F)ncn2)CC1`, the Potency result is “inactive”.

In the case of `CCC(=O)Nc1cc(C(=O)NCc2ccc(N3CCOCC3)cc2)c2ccc(C)nc2c1`, the Potency result was “inactive”.

Regarding `O=C(C1CC=CCC1)N1CC(c2noc(C3CCCN3CC3CC3)n2)C1` (stereo not given), the Potency entry is “inactive”.

For `COC(=O)c1cccc(NC(=S)N[C@H]2CO[C@H]3[C@@H]2OC[C@H]3OC(=O)Nc2ccc(Oc3ccccc3)cc2)c1`, the Potency entry is “inactive”.

For `CC(C)c1ccc(CNC(=O)CN2CCCc3nc(C4CC4)ncc3C2=O)cc1`, the Potency result is “inactive”.

In the case of `NC(=O)c1cccc(-c2ncc3c(n2)OCCN(CC2CC2)C3=O)c1`, the Potency entry was “inactive”.

As for `Cc1ccc(S(=O)(=O)CCNC(=O)c2cc3n(n2)CCCNC3)cc1`, the Potency entry is “inactive”.

In the case of `CN(C)C(=O)c1ccc2oc(-c3ccnc(Cl)c3)nc2c1`, the Potency result was “inactive”.

Take `O[C@@H]1C[C@@H](c2nc(-c3cccnc3)no2)N(Cc2cccs2)C1`: the Potency entry is “inactive”.

Consider `Cc1ccc2c(C)c(C(=O)N3CCCC3c3nc(C(C)C)no3)oc2c1C` (stereo not given), for which the Potency entry is “inactive”.

On to `O=C(NCc1ccncc1)c1ccc(CN2C(=O)NC3(CCS(=O)(=O)CC3)C2=O)cc1`, for which the Potency result was “inactive”.

Regarding `O=C(Nc1cccc(F)c1)N1CCC2(CC1)SCC(=O)N2Cc1ccco1`, the Potency result is “inactive”.

Take `O=C(NCC(F)(F)F)c1nc2cccnc2n(CCc2ccccc2)c1=O`: the Potency entry is “inactive”.

Take `COCCC1(NS(C)(=O)=O)CCN(S(=O)(=O)c2ccc3c(c2)OCCO3)CC1`: the Potency entry was “inactive”.

For `O=C(c1ccc(C(F)(F)F)cc1)N1CCN(c2ccnc3ccnn23)CC1`, the Potency result is “inactive”.

With `Cc1ccncc1C(=O)N1CCC(Cn2c(C)cnc2-c2cccnc2)CC1`, the Potency result is “inactive”.

Take `COc1cc2c(cc1OC)C(CNC(=O)c1cccc(Cl)c1)N(C(=O)Nc1ccccc1)CC2` (stereo not given): the Potency result was “inactive”.

Take `COCc1cc(C[C@@H]2C[C@H](NC(=O)Nc3ccccc3)C2(C)C)no1`: the Potency entry is “inactive”.

Regarding `CN(CC1CCOCC1)C(=O)Nc1ccc(Cl)cc1`, the Potency entry was “inactive”.

Turning to `COCc1cc(=O)n(CC(=O)Nc2cc(C)cc(C)c2)c(N2CCOCC2)n1`, the Potency entry is “inactive”.

For `Cc1cc(C)c(C(=O)N2CCOC(Cc3ccc(F)cc3)C2)o1` (stereo not given), the Potency result is “inactive”.

`O=C(c1ccc(F)cc1)N1CCCC(C(=O)N2CCCC2c2nc3ccncc3[nH]2)C1` (stereo not given): the Potency result is “inactive”.
